A short description of test [1]: qHTS assay to identify small molecule antagonists of the sonic hedgehog signaling (Shh) pathway (AID 1259369; calls by dose curve; note: nearly all actives have a fitted effect of over 45% in size). The gist of the method: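 NIH/3T3-derived Gli1-Luc reporter cells plated 4 h, dosed with compound, then stimulated with conditioned medium for 24 h at 37 C. Firefly luciferase luminescence read after 30 min with detection reagent at room temperature.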
For orientation: qHTS replaces the single test concentration by a dilution series.

Test [2] addresses Estrogen receptor beta (Homo sapiens) (UniProt Q92731). Put plainly: qHTS assay to identify small molecule agonists of the estrogen receptor beta (ER-beta) signaling pathway (AID 1259377; active = well fitted activation curve with a large enough effect in the signal ratio in the repeat runs, not every such curve was filed as active; the % refers to the signal ratio). The method, boiled down: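 Read-out: beta-lactamase FRET fluorescence. Cell line: ER-beta-UAS-bla HEK293T in 2% charcoal-stripped FBS. Exposure: 16 hr at 37C. Substrate step: 2 h at room temperature.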

Test [3] shares this target. Description: qHTS assay to identify small molecule antagonists of the estrogen receptor beta (ER-beta) signaling pathway (AID 1259378; active = well fitted inhibition curve with a large enough effect in the signal ratio in the repeat runs, not every such curve was filed as active; the % refers to the signal ratio). The gist of the method:
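ER-beta-UAS-bla HEK293T cells in 2% charcoal-stripped FBS medium treated with compound plus 1nM final 17-beta-estradiol for 16 hr at 37C. Beta-lactamase reporter read by FRET substrate fluorescence after 2 hours at room temperature.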

Test [4] is described as follows: qHTS assay to identify small molecule agonists of the androgen receptor (AR) signaling pathway in the presence of an antagonist - cell viability counter screen (AID 1259379).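 For activity change, negative = cytotoxicity: MDA-kb2 human breast cancer cells carrying an MMTV luciferase reporter; series mostly up to about 92 µM.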 Note: nearly all actives have a fitted effect of over 25% in size. Note: potency is the fitted concentration of half-maximal effect. The gist of the method:
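MDA-kb2 cells (MMTV-luciferase, AR/GR), 3,000/well, 5 h attachment, then 3.0 µM nilutamide (final) and compounds at 15 concentrations. Viability by CellTiter-Fluor fluorescence after 16 h at 37 °C, 0% CO2, in the reporter wells.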

Test [5] can be described thus: qHTS assay to identify small molecule agonists of the estrogen receptor beta (ER-beta) signaling pathway - cell viability counter screen (AID 1259380). Note: nearly all actives have a fitted effect of over 30% in size. The method, boiled down:
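ER-beta-UAS-bla HEK293T cells in medium with 2% charcoal-stripped FBS, pre-incubated 6 hr, then treated 16 hr at 37C. Cytotoxicity read in the same wells by CellTiter-Glo luminescence after 30 min at room temperature.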

Test [6] deals with Estrogen receptor (Homo sapiens) (UniProt P03372). Description: qHTS assay to identify small molecule agonists of the estrogen receptor alpha (ER-alpha) signaling pathway in the presence of an antagonist (AID 1259383; calls by dose curve; note: top concentration of the series differs between compounds; nearly all actives have a fitted effect of over 15% in size). The method, boiled down:
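VM7Luc4E2 cells express endogenous full-length ER-alpha with an ERE-luciferase reporter and were hormone-deprived for 5 days. Compounds at 15 concentrations were added with 10.0nM ICI-182,780 for 22hr at 37C. Luminescence was read with ONE-Glo.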

A short description of test [7]: qHTS assay to identify small molecule agonists or antagonists of the thyroid stimulating hormone receptor (TSHR) signaling pathway - wild type cell line counter screen (AID 1259384; calls by dose curve). The gist of the method: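 Wild-type Hek293 cells, 800/well, 18 h at 37C, then compound with Ro20-1724 for 30 min RT. cAMP by HTRF (cAMP-d2/anti-cAMP cryptate), 1 h RT, fluorescence read. 15 concentrations, triplicates.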

Test [8] addresses Thyrotropin receptor (Homo sapiens) (UniProt P16473). Description: qHTS assay to identify small molecule antagonists of the thyroid stimulating hormone receptor (TSHR) signaling pathway (AID 1259385; calls by dose curve; note: nearly all actives have a fitted effect of over 20% in size). The method, boiled down: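 TSHR-HEK293 cells (800/well) plated 18 h, then compounds with Ro20-1724 and TSH at 1.5 ng/mL final, 30 min at room temperature. cAMP quantified by HTRF (cAMP-d2/anti-cAMP-cryptate, 1 h); 15 concentrations in triplicate.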

Test [9] concerns the target Progesterone receptor (Homo sapiens) (UniProt P06401). Description: qHTS assay to identify small molecule agonists of the progesterone receptor (PR) signaling pathway (AID 1346784; calls by dose curve; note: nearly all actives have a fitted effect of over 30% in size). The method, boiled down: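 Compounds were tested for PR agonism in HEK 293T cells bearing a beta-lactamase gene under UAS control. Treatment lasted 16 hr at 37C; signal came from fluorescence of a FRET substrate.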

Test [10] shares this target. Put plainly: qHTS assay to identify small molecule antagonists of the progesterone receptor (PR) signaling pathway (AID 1346795; active = well fitted inhibition curve with a large enough effect in the signal ratio in the repeat runs, not every such curve was filed as active; the % refers to the signal ratio). The gist of the method: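 In HEK293T cells bearing the PR-UAS-bla reporter, compound effects on promegestone-driven (1 nM) beta-lactamase expression are assessed after 16 hr using a fluorescent FRET substrate incubated 2 hr at room temperature.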

Test [11] in a line: qHTS assay to identify small molecule antagonists of the progesterone receptor (PR) signaling pathway - cell viability counter screen (AID 1346798). Note: series mostly up to about 92 µM; nearly all actives have a fitted effect of over 50% in size. The method, boiled down:
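Following a 4 hr attachment, PR-UAS-bla HEK293T cells in charcoal-stripped FBS medium were exposed to compounds with R5020 for 16 hr; CellTiter-Glo was added and luminescence read after 30 min at room temperature.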

The nature of test [12]: qHTS assay to identify small molecule agonists of the progesterone receptor (PR) signaling pathway - cell viability counter screen (AID 1346799; calls by dose curve; note: nearly all actives have a fitted effect of over 45% in size). The gist of the method:
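Here, 3,000 PR-UAS-bla HEK293T cells per well were treated with compounds for 16 hr after a 6 hr preincubation at 37C and 5% CO2; cell viability is the CellTiter-Glo luminescence signal.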

Test [13] is described as follows: qHTS assay to identify small molecule antagonists of the TGF-beta/Smad signaling pathway - cell viability counter screen (AID 1346824). Note: nearly all actives have a fitted effect of over 50% in size. The method, boiled down:
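SBE-bla HEK 293T cells, incubated overnight, then compound plus 0.25 ng/mL TGF-beta1 (stock added) for 5 hr at 37 C. Viability was read in the same wells by CellTiter-Glo luminescence after 30 min at room temperature.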

Test [14] can be described thus: qHTS assay to identify small molecule agonists of the TGF-beta/Smad signaling pathway - cell viability counter screen (AID 1346829). Note: top concentration of the series differs between compounds; nearly all actives have a fitted effect of over 45% in size. The method, boiled down:
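Luminescence from CellTiter-Glo, read after a 30 min room-temperature incubation, gives cell viability of SBE-bla HEK 293T cells treated 5 hr with compounds at 37 C.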

Test [15] is described as follows: qHTS assay to identify small molecule agonists of the TGF-beta/Smad signaling pathway (AID 1346859; active = well fitted activation curve with a large enough effect in the signal ratio in the repeat runs, not every such curve was filed as active; the % refers to the signal ratio; note: series mostly up to about 77 µM). The gist of the method:
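Each well held 4,000 SBE-bla HEK 293T cells incubated overnight before compound addition; 5 hr later the cleavable FRET substrate went on for 2 hr at room temperature, and fluorescence was read at two emissions.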

The target in test [16] is Thyrotropin-releasing hormone receptor (Homo sapiens) (UniProt P34981). Put plainly: qHTS assay to identify small molecule antagonists of the thyrotropin-releasing hormone receptor (TRHR) signaling pathway (AID 1346877; active = well fitted inhibition curve with a large enough effect in the repeat runs, not every such curve was filed as active; note: series mostly up to about 51 µM). The method, boiled down:
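TRHR-expressing HEK293 cells loaded with calcium dye for 2 h at 37 C; compounds pre-incubated 5 min at room temperature before TRH challenge at 1 nM final. Intracellular calcium fluorescence read kinetically for 3 min; 15 concentrations in triplicate.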

Test [17] shares this target. Put plainly: qHTS assay to identify small molecule agonists of the thyrotropin-releasing hormone receptor (TRHR) signaling pathway (AID 1346891; calls by dose curve; note: series mostly up to about 58 µM). The method, boiled down: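 Screening of agonists relied on calcium signalling in HEK293 cells expressing human TRHR: dye loading 2 h at 37 °C preceded compound addition and a 3-min fluorescence time course.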
Test [18] deals with Androgen receptor (Homo sapiens) (UniProt P10275). Description: qHTS assay to identify small molecule agonists of the androgen receptor (AR) signaling pathway in the presence of an antagonist (AID 1259381; calls by dose curve; note: nearly all actives have a fitted effect of over 15% in size). The method, boiled down:
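MDA-kb2 cells carrying MMTV-luciferase (AR/GR responsive), 3,000 cells/well, co-treated with 3.0 uM nilutamide final. Compounds at 15 concentrations, 16 hr at 37C without CO2. Luciferase luminescence read after 30 min with ONE-Glo.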

A short description of test [19]: qHTS assay to identify small molecule antagonists of the estrogen receptor beta (ER-beta) signaling pathway - cell viability counter screen (AID 1259382). Note: series mostly up to about 92 µM; nearly all actives have a fitted effect of over 55% in size. The method, boiled down:
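ER-beta-UAS-bla HEK293T cells in 2% charcoal-stripped FBS medium, treated with compound plus 1 nM 17-beta-estradiol for 16 h at 37C. Viability read by CellTiter-Glo luminescence after 30 min at room temperature in the same wells.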

A short description of test [20]: qHTS assay to identify small molecule agonists of the estrogen receptor alpha (ER-alpha) signaling pathway in the presence of an antagonist - cell viability counter screen (AID 1259386). For activity change, negative = cytotoxicity: series mostly up to about 92 µM.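 Note: cells exposed to compounds for 22 h at 37 °C before the viability read; nearly all actives have a fitted effect of over 30% in size.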 Note: potency is the fitted concentration of half-maximal effect. The method, boiled down: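 Cell viability in VM7Luc4E2 cells (endogenous full-length ER-alpha) measured by CellTiter-Fluor fluorescence in the same wells as the luciferase screen. Cells pre-cultured 5 days in charcoal-stripped serum, then treated 22 h with compounds at 15 concentrations plus 10.0nM ICI-182,780.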

Eight molecules from PubChem BioAssay (Tox21) can be followed below.

SMILES strings stand for the structures. Values without a mark were called inactive. Inconclusive results are not listed. The source made the active and inactive calls. Unless noted, calls come from the whole dose curve; as a rule, active = well fitted curve in the direction sought with a large enough effect in the repeat runs; inconclusive = weak or mixed curves; inactive = no such curve, though single readings can be large; an effect the other way counts as inactive or inconclusive.
% is set by controls: 0 for no effect and ±100 for the full control effect.

Chain of Progesterone receptor (Homo sapiens) (P06401 whole entry, looked up): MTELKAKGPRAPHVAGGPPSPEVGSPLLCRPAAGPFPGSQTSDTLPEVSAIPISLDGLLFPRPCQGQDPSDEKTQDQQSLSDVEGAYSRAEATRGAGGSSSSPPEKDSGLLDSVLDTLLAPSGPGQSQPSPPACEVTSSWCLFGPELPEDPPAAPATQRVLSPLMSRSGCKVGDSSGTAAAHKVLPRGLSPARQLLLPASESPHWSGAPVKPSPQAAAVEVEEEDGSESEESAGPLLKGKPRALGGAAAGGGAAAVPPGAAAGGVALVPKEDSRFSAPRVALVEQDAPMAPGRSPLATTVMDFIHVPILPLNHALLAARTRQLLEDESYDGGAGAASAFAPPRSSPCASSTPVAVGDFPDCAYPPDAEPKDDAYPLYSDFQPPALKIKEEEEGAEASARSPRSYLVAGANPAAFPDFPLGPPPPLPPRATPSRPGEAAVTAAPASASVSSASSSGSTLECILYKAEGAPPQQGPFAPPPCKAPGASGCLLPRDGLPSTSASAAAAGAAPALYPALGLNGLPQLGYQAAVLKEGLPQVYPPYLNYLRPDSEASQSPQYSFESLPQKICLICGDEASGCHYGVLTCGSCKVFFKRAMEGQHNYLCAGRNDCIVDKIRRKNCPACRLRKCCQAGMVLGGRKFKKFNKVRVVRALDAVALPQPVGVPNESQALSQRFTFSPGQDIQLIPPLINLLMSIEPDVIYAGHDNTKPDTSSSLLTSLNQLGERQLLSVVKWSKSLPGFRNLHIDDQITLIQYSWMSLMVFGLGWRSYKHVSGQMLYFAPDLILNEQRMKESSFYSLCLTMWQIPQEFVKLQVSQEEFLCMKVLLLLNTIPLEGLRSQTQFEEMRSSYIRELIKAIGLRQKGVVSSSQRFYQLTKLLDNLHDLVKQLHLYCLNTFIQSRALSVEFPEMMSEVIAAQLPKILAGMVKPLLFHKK
Chain of Estrogen receptor beta (Homo sapiens) (Q92731 whole entry, looked up): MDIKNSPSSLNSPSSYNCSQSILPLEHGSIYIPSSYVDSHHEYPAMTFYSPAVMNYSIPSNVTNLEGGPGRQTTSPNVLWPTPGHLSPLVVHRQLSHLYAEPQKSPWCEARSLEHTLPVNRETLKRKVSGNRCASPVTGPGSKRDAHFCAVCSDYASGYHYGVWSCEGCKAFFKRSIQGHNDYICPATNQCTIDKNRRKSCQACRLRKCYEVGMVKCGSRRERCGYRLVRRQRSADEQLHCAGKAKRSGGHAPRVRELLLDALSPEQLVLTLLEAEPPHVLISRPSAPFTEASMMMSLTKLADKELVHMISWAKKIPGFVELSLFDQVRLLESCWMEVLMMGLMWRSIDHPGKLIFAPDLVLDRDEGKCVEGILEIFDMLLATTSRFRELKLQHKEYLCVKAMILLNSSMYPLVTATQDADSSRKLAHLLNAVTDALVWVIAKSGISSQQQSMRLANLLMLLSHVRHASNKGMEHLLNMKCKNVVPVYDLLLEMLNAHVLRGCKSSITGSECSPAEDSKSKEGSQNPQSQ
Chain of Thyrotropin receptor (Homo sapiens) (P16473 whole entry, looked up): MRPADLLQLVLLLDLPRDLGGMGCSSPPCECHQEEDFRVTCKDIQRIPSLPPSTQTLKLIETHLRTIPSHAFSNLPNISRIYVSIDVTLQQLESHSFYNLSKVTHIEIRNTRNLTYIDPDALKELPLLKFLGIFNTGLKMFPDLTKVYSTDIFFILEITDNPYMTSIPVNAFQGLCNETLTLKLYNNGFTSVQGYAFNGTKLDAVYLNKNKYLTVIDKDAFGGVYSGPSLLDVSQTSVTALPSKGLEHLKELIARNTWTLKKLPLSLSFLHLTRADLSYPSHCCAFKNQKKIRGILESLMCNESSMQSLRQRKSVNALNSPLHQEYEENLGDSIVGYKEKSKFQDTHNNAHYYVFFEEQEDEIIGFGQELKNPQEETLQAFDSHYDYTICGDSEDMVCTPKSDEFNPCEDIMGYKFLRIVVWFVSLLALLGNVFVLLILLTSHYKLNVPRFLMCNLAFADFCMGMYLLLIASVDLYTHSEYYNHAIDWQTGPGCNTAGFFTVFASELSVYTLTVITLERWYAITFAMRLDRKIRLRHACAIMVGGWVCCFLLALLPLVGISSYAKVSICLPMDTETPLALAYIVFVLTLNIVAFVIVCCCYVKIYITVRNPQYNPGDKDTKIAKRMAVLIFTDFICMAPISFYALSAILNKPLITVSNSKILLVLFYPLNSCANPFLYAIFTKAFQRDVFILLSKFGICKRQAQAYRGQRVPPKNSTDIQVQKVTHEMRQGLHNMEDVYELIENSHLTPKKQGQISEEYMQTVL
Chain of Thyrotropin-releasing hormone receptor (Homo sapiens) (P34981 whole entry, looked up): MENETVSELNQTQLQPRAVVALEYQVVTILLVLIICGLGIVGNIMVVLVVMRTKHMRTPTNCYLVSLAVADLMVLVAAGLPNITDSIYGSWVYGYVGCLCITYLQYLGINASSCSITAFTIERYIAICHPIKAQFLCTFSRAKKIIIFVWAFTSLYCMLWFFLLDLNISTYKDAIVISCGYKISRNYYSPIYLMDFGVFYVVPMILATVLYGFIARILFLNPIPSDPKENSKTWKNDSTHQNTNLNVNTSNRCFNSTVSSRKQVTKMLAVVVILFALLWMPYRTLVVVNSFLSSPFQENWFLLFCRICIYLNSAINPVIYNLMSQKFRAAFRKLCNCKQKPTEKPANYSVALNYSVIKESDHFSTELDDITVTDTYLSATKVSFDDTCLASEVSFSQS
Chain of Estrogen receptor (Homo sapiens) (P03372 whole entry, looked up): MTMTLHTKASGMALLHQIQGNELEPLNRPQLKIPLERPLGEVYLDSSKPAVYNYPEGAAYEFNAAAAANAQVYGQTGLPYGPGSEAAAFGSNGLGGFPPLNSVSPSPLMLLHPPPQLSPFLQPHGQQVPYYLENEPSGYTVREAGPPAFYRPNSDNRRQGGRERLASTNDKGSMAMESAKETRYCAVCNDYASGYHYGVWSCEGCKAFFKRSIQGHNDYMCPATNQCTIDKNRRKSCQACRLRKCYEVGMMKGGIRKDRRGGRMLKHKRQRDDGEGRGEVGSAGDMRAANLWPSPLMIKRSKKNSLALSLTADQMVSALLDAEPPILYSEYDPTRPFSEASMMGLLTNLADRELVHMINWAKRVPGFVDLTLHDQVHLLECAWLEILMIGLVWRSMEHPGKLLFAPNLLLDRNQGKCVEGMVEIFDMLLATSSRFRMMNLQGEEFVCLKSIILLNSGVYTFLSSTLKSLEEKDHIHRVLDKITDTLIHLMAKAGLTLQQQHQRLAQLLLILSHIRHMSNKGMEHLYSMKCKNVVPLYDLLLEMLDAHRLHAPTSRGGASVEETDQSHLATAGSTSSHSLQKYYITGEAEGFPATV
Chain of Androgen receptor (Homo sapiens) (P10275 whole entry, looked up): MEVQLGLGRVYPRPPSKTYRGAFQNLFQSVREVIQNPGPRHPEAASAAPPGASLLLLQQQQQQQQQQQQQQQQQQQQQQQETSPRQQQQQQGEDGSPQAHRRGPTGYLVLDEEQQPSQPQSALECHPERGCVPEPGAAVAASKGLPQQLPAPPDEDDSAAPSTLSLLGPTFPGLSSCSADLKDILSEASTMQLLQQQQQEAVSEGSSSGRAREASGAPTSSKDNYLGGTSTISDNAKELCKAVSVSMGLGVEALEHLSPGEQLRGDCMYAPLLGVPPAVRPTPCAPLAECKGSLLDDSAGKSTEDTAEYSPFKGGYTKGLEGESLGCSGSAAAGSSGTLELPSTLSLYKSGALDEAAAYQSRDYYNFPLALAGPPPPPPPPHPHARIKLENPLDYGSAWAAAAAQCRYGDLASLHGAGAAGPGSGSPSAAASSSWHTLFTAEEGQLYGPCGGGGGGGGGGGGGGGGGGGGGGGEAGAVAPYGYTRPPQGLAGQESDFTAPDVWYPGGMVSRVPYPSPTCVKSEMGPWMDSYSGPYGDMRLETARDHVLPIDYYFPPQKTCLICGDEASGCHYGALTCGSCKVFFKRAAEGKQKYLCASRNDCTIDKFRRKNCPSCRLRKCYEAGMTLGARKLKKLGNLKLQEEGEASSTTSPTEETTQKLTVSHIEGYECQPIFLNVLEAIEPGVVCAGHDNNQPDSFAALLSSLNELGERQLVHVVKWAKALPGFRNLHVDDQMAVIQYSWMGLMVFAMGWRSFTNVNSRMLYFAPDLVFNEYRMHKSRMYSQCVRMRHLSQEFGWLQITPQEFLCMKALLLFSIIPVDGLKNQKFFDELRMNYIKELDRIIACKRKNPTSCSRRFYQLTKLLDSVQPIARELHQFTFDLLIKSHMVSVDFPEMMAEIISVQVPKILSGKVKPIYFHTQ

Consider `NCC(=O)O`, for which the activity change, negative = inhibition is 20.6% [at 19 µM] in test [1], 2.94% [at 19 µM] in test [8] and 9.41% [at 18.9 µM] in test [10]. Also, the activation was -2.53% [at 19 µM] in test [2], -0.192% [at 19 µM] in test [9], -0.809% [at 15.8 µM] in [15] and -0.0833% [at 11.8 µM] in test [17]. Moreover, the activity, negative = inhibition in test [3] was 10% [at 19 µM]; in test [16] it was -3.84% [at 10.5 µM]. The activity change, negative = cytotoxicity in [4] is 0.351% [at 19 µM]; in [5], 4.31% [at 19 µM]; in [11], -3.8% [at 18.9 µM]; in test [12] it was 27.9% [at 19 µM]; in [14] it was 0.104% [at 15.8 µM]. Besides, the Potency result in [6] was “inactive”. Moreover, the cAMP activity change in test [7] is -6.62% [at 18.9 µM, stronger effect = higher value]. For the same molecule, the viability change, negative = cytotoxic in test [13] is -5.27% [at 15.8 µM].
Take `O=[N+]([O-])c1ccc(NCCO)c(OCCO)c1`: the Potency result in test [1], in test [2], in test [3], in test [5], in test [18] and in test [19] was “inactive” throughout. Besides, the Potency entry in test [7], in test [8], in test [9], in [12], in test [15] and in [17] was “inactive” each time. The Potency in test [4] was 54.5 µM (active); in test [20] it was 27.3 µM (active). Also, the call in [14] and in test [16] was inactive.
In the case of `O=C(O)c1ccccc1Cl`, the Potency result in [1], in test [2], in test [3], in [4], in test [5] and in test [19] was “inactive” each time. Also, the Potency entry in test [8], in test [20], in [9], in test [10], in test [11] and in test [12] was “inactive” each time. Moreover, the Potency result in test [13] and in test [15] was “inactive” throughout. In addition, the molecule was called inactive in test [14] and in test [16].
For the molecule `CCOC(=O)c1cccnc1`, the Potency result in test [1], in test [2], in test [3], in test [4], in [5] and in [19] was “inactive” each time. Besides, the Potency result in test [6], in [7], in test [8], in test [20], in test [10] and in test [11] was “inactive” throughout. In addition, the Potency result in test [12], in test [13], in [15] and in test [17] was “inactive” in each case. Besides, the molecule was classed as inactive in test [14] and in test [16].
For the molecule `OCCNCc1ccccc1`, the Potency entry in test [1], in [2], in [3], in test [4], in test [5] and in test [18] was “inactive” in each case. Moreover, the Potency result in test [19], in test [6], in [9], in test [10], in test [13] and in test [17] was “inactive” throughout. Also, the result in [14] and in [16] was inactive.
With `CC(C)Nc1ccc(NC(C)C)c2c1C(=O)c1ccccc1C2=O`, the Potency entry in [1], in test [2], in test [3], in test [6], in [7] and in [9] was “inactive” throughout. In test [12], the Potency result was “inactive”. Also, the Potency in test [4] and in test [20] was 11.3 µM (active) throughout. Moreover, the molecule was classed as inactive in [14].
For `COCC(C)OC(C)=O` (centres undefined), the Potency entry in test [1], in [2], in test [3], in test [4], in test [5] and in test [19] was “inactive” in each case. Also, the Potency result in [6], in test [20], in test [11], in [12], in test [13] and in [15] was “inactive” throughout. For the same molecule, the call in test [14] was inactive.
In the case of `COc1ccc(C)cc1[N+](=O)[O-]`, the Potency entry in test [1], in [2], in test [3], in test [4], in test [5] and in test [19] was “inactive” throughout. The Potency entry in test [7], in [20], in [9], in test [11], in [13] and in [15] was “inactive” each time. In test [17], the Potency result is “inactive”. Also, the molecule was called inactive in test [14] and in test [16].
